47 compounds from PubChem BioAssay AID1347071 (National Center for Advancing Translational Sciences (NCATS), 2019) can be followed below.

The structures appear in SMILES notation. Out of some 410,000 compounds screened, about 260 (0.063%) were called active. Inconclusive results (about 2%) are left out. The list comes from a sample in which actives are over-represented; it also holds similar structures and randomly drawn compounds. Unmarked numbers belong to inactive results. Calls come from the whole dose curve; as a rule, active = well fitted activation curve with a large enough effect; inconclusive = small, poorly fitted or top-dose-only effect; inactive = no such curve, though single readings can be large or run the other way.

This assay can be described thus: qHTS for compounds that reverse cellular toxicity of Amyloid beta (A-beta) peptide in yeast: Primary Screen. Note: nearly all actives have a fitted effect of over 55% in size. The conditions noted are these: yeast expressing A-beta42, growth rescue, OD600, 48 h; series mostly up to 46.1 µM; growth rescue: at the top concentration. The text has this: The A-beta peptide is produced by the processing of the amyloid precursor protein (APP) by two proteases, beta and gamma secretases. […] A-beta42 is regarded as the most amyloidogenic form due to its hydrophobicity; however, precisely how A-beta42 induces neurotoxicity is unclear. To understand further this biology and its potential therapeutic implications for human neurodegenerative disease, a quantitative high-throughput screen for compounds that reverse the cellular toxicity of the A-beta peptide was developed. A yeast based screen was used because it recapitulates the salient feature of protein mis-folding disorder accurately. This cell-based phenotypic screen provides a significant, unbiased advantage by letting the compounds and models inform us which proteins or pathways are most relevant. The ideal chemical candidates would therefore have activity in both our primary yeast and secondary neuronal toxicity assays, as well as in mouse models. They will be valuable tools for dissecting diverse protein homeostasis pathologies and could potentially become the focus for future pre-clinical development. For this luminescence assay, inhibition of A-beta rescues the toxic effect in the yeast cell, resulting in increase of signals and the desired phenotype of "Activator". This screen is run against the Molecular Libraries Small Molecule Repository (MLSMR) and the NCGC Sytravon Library Collection.
NIH Chemical Genomics Center [NCGC]
NIH Molecular Libraries Probe Centers Network [MLPCN]
Assay Submitter (PI): Susan Lindquist, Whitehead Institute, Massachusetts Institute of Technology
[1] Vassar R,et al (1999). Beta-secretase cleavage of Alzheimer's amyloid precursor protein by the transmembrane aspartic protease BACE. Science. 286: 735-741.
[2] Yan R, et al (1999). Membrane-anchored aspartyl protease with Alzheimer's disease beta-secretase activity. Nature. 402: 533-536.
Two and a half microliter / well of yeast growth medium were dispensed in a 1536 assay plate. Compounds were pinned using the Kalypsys robotic system followed by addition of 2.5 uL / well yeast solution. The assay plates were incubated at 30 C. After 48 hr, the absorbance signal at 600 nm was obtained using the PerkinElmer ViewLux plate reader to assess yeast growth. The data was normalized to the positive control of an equimolar mixture of ferric chloride (FeCl3) and clioquinol and to the negative control DMSO.
In the case of `COCCNC(=O)CSc1nc(-c2ccccc2)[nH]c1-c1ccc(C)cc1`, the “growth rescue” value is -13.5%.
For the compound `CCOCCc1nn2c(=O)cc(COC(=O)CNC(=O)c3ccc(C(C)(C)C)cc3)nc2s1`, the “growth rescue” value was -7.06%.
The same measure, in the same setting: then `Cc1ccc(CNS(=O)(=O)c2ccc(-c3cc(C(F)(F)F)on3)s2)cc1`, with -5.81%; and `CC1CCCN(S(=O)(=O)c2ccc3[nH]c(=O)cc(C(=O)NCCc4ccc(Cl)cc4)c3c2)C1` (configuration not stated), with -5.68%.
Same read-out and setting: then `Cc1nn(-c2ccc(F)cc2)c(-n2cccc2)c1C(=O)N1CCN(c2ccccc2)CC1`, with -18.4%; and `Cc1ccc(C(=O)N2CCc3cc(CNC(=O)c4ccc(Br)cc4)ccc32)cc1`, with -7.59%; and `O=C(CSc1oc(-c2ccccc2)nc1S(=O)(=O)c1ccc(Br)cc1)NC1CCCCC1`, with 5.91%.
On the same count and under the same terms, then `CCOc1ccc(C(=O)NC(=S)Nc2ccc(N3CCOCC3)c(Cl)c2)cc1[N+](=O)[O-]`, with 23.6%; and `Cc1ccc(C)c(Cn2c(=O)n(CCC(=O)NCc3ccc4c(c3)OCO4)c(=O)c3sccc32)c1`, with -2.35%.
`CCOc1ccc(-n2c(C)nc3c(cnn3-c3ccc(C)cc3)c2=O)cc1`: the “growth rescue” value was 6.45%.
Still for that read-out and setting: then `Cc1ccc(-c2cc(C(=O)Oc3ccccc3Cl)no2)cc1C`, with -21.5%; and `COc1cccc(-n2cc(C(=O)NCc3cccc(Cl)c3)c3ccccc3c2=O)c1`, with -6.71%.
Consider `O=C(CCn1ccc2cc(S(=O)(=O)N3CCCC3)ccc21)NCc1cccc(Cl)c1`, for which the “growth rescue” value is 2.11%.
The same measure, in the same setting: then `COc1cc(OC)c(NC(=O)N2CC3CCCN3c3ccccc32)cc1Cl` (configuration not stated), with -9.37%; and `COc1cccc(CN2CCc3nc(SCC(=O)Nc4ccccc4)[nH]c(=O)c3C2)c1`, with -18.6%; and `COc1ccc(-c2cn3nc(N4CCCC(C(=O)NCCCOC(C)C)C4)sc3n2)cc1` (configuration not stated), with -9.82%.
The same measure, in the same setting: then `Cc1ccc(N(CC(=O)NCc2ccc(Cl)cc2)S(=O)(=O)N(C)C)cc1`, with 13%.
As for `CCCCNC(=O)C1CCCN(c2nnc(C)c3c(C)n(-c4ccc(Cl)cc4)nc23)C1` (configuration not stated), the “growth rescue” value is -17.8%.
Turning to `O=C(NC1CC(=O)N(c2ccccc2)C1)c1ccco1` (configuration not stated), the “growth rescue” value was 11.5%.
On the same count and under the same terms, then `CCOC(=O)c1ccccc1NC(=O)c1nn(-c2ccc(OC)c(Cl)c2)c(=O)c2c1c1ccccc1n2C`, with -7.24%; and `Cc1cc2nn(-c3ccc(Cl)cc3)nc2cc1NC(=O)C(C)C`, with -14.3%.
Same read-out and setting: then `COc1ccc(OC)c(CNC(=O)Cn2nc(C)c3c(C)n(-c4ccccc4)nc3c2=O)c1`, with -7.97%; and `Cc1cc(=O)c2cc(C(=O)Nc3cccc(C)c3C)ccc2[nH]1`, with -23.2%.
On to `CCOc1ccccc1C(=O)Nc1ccc(S(=O)(=O)N2CCCCC2c2cccnc2)cc1` (configuration not stated), for which the “growth rescue” value was -13.3%.
The same measure, in the same setting: then `Cc1ccc2sc(N(Cc3cccnc3)C(=O)C3COc4ccccc4O3)nc2c1C` (configuration not stated), with 0.662%; and `CCC(=O)Nc1ccccc1-c1nc2ccccc2n(CC(=O)Nc2ccc(C)c(C)c2)c1=O`, with -5.82%; and `CCS(=O)(=O)N1CCC(n2c(C)nc3cccnc32)CC1`, with -4.75%.
On the same count and under the same terms, then `COc1ccc(-c2cccc(NS(=O)(=O)c3cc(C)c(OC)c(C)c3C)c2)nn1`, with -2.08%; and `Cn1c(=O)c2c(ncn2CC(=O)Nc2cccc(C(F)(F)F)c2)n(C)c1=O`, with -3.94%.
Still for that read-out and setting: then `CCCn1c2ccccc2c2cnn(CC(=O)N3CCCC(C(=O)OCC)C3)c(=O)c21` (configuration not stated), with 13.4%; and `COc1ccccc1CNC(=O)C(Cc1ccccc1)NS(=O)(=O)c1ccc2c(c1)oc(=O)n2C` (configuration not stated), with 0.772%.
`CCCCN(C)S(=O)(=O)c1ccc(C(=O)Nc2sc3c(c2C(N)=O)CC(C)(C)NC3(C)C)cc1`: the “growth rescue” value was -10.9%.
`CC(C)CCNC(=O)CSc1nc2ccccc2nc1Cc1ccc(Cl)cc1`: the “growth rescue” value is 9.91%.
As to `Cc1nnc(N2CCCC(C(=O)NCCN(C)C)C2)c2nn(-c3ccccc3)c(C)c12` (configuration not stated), the “growth rescue” value is -0.421%.
The same measure, in the same setting: then `COc1cc(C(=O)Nc2ccc(-n3c(C)nc4ccccc4c3=O)cc2)cc(OC)c1OC`, with -7.82%.
For `CCCc1nc2c3ccccc3ccn2c1Cc1ccccc1C(F)(F)F`, the “growth rescue” value was -73.2%.
On the same count and under the same terms, then `CCCC12CN3CC(C)(CN(C1)C3c1ccccc1Cl)C2=O` (configuration not stated), with -3.76%; and `CCN(c1ncnc2c1cnn2-c1ccc(C)cc1)C1CCCCC1`, with -13.3%; and `CCc1ccccc1NC(=O)N1CCN(C(=O)c2nsc3ccccc23)CC1`, with -5.21%.
Still for that read-out and setting: then `C=Cc1ccc(Cn2c(C(=O)OC)cc3sc(C)cc32)cc1`, with -8.79%; and `COc1ccc(OC)c(-n2nnc3c(sc4nc(C)c(Br)c(C)c43)c2=O)c1`, with -12.2%; and `Cc1nnc(N2CCC(C(=O)Nc3ccc(F)cc3)CC2)c2nn(-c3ccc(Cl)cc3)c(C)c12`, with 5.45%.
On to `CC(C)n1c(=S)[nH]c2cc(C(F)(F)F)ccc21`, for which the Potency is 12.6 µM (active).
For `COc1ccc2cc(CNc3ccc(OC)c(OC)c3)c(=O)n(CC(=O)Nc3ccccc3F)c2c1`, the “growth rescue” value is -11%.
The same measure, in the same setting: then `Cc1cccc(-n2ccnc2SCC(=O)Nc2cccc3ccccc23)c1C`, with -14.7%.
As to `COc1ccc(Cn2ccn(CC(=O)Nc3cc(C)ccc3C)c(=O)c2=O)cc1`, the “growth rescue” value was 2.18%.
Same read-out and setting: then `Cc1ccc(NC(=O)c2nc(S(=O)(=O)Cc3cccc(C)c3)ncc2Cl)cc1`, with -33.4%.
